Screens deposited in PubChem by several laboratories.
Shown are actives, neighbours in structure and some others; about 2.5% of the full set was active somewhere.
Rce1 inh: blocks yeast Ras-converting enzyme; Q03530; yeast membranes, quenched prenylated peptide cleavage fluorescence; calls only; hit rate 0.27% among 290,000; AID 2563;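 active = fall in fluorescence gain of 50% or more versus controls, with final raw signal at or below 3038400; inconclusive = same 50% fall but final raw signal above 3038400; inactive = fall in fluorescence gain under 50%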
Target sequence (Q03530 whole entry, looked up): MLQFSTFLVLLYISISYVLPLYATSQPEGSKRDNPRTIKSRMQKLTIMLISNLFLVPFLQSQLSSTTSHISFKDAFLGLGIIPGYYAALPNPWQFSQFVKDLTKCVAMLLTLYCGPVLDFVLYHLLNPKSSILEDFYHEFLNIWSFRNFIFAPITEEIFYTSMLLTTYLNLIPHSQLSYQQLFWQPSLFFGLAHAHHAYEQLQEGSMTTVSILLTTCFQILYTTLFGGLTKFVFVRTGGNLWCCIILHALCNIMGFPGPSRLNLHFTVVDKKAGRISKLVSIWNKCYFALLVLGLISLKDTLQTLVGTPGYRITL
UBC13 inh: inhibitors of human UBC13 polyubiquitin chain formation; TR-FRET; inhibition, % at 20 µM; hit rate 0.47% among 330,000; in the data active = inhibition above about 45%, passing the limit was not always enough; inconclusive = no clear call, values can overlap the other calls
Target sequence (P61088 whole entry, looked up): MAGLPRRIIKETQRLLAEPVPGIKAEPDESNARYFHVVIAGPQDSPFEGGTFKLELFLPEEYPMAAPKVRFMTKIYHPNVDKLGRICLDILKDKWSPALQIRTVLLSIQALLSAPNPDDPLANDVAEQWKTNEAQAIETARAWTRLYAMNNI
MEKK2wt PB1 HTS: raises or lowers MEK5 binding to wildtype human MEKK2 PB1 domain; bead flow cytometry, Alexa488-MEK5 binding to MEKK2 WT; actives lie on both sides; binding response (% of control), % at 10 µM; Q9Y2U5; AID 1531; hit rate 1.1% among 290,000; in the data active = binding response below about 67% or above about 130%; inconclusive = no clear call, values can overlap the other calls; inactive = in between
MEKK2 mut-MEK5: signal of MEK5 binding to mutant human MEKK2 PB1 domain; bead flow cytometry, Alexa488-MEK5 binding to MEKK2 mutant; percent response, % at 10 µM; hit rate 0.35% among 290,000; AID 1530; in the data active = percent response above about 24%, passing the limit was not always enough
MEKK3 PB1 HTS: MEKK3-MEK5 PB1 interaction, increase or decrease | bead-based flow cytometry, Alexa488-MEK5 binding to MEKK3; actives lie on both sides; 0 = blocked by unlabeled MEK5, 100 = vehicle | binding response (% of control), % at 10 µM | hit rate 1.4% among 290,000;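 active = binding response more than 3 SD above or below the average of its plate-row segment, actives on both sides; inconclusive = wells at one plate position flagged as instrument error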;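 note: Alexa488 bead fluorescence after subtracting the streptavidin-only scavenger bead signal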
MEKK2wt confirm: raises or lowers MEK5 binding to wildtype human MEKK2, retest | shares compounds with MEKK3 PB1 HTS | bead flow cytometry, Alexa488-MEK5 binding to MEKK2 WT; actives lie on both sides | binding response (% of control), % at 10 µM | hit rate 2.4% among 5,900; in the data active = binding response below about 16% or above about 210%; inactive = in between
MEKK2mut confirm: signal of MEK5 binding to mutant human MEKK2, retest; shares compounds with MEKK3 PB1 HTS; bead flow cytometry, Alexa488-MEK5 binding to MEKK2 mutant; percent response, % at 10 µM; hit rate 2% among 5,900; AID 1893; in the data active = percent response mostly above about 71%, no sharp cut-off; inactive = mostly below about 38%;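 note: higher means compound restores mutant binding toward wildtype level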
MEKK3 confirm: MEKK3-MEK5 PB1 inhibition, single concentration confirmation; shares compounds with MEKK3 PB1 HTS; bead flow cytometry, Alexa488-MEK5 binding to MEKK3; stronger effect = lower value; binding response (% of control), % at 10 µM; hit rate 1.8% among 5,900;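 active = binding response below 72% of control, or above a set upper limit, though filed actives all read lower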
Each line names hits and unclear results; the compound was inactive in the other large screens (follow-up assays come after a bar, where shown); [ ] = remark or other dose.

Cc1cccc(-n2c(N)c(-c3nc4ccccc4n3C)c3nc4ccccc4nc32)c1	none
Cc1nn(-c2ccccc2C(=O)O)c(=O)c2ccccc12	MEKK2wt PB1 HTS -1.0[inhibitor], MEKK3 PB1 HTS 2.0[inhibitor] | MEKK2wt confirm inactive | MEKK2mut confirm inactive | MEKK3 confirm inactive
C/C(=N\Nc1nc(-c2cc(C)ccc2C)cs1)c1cc2c(ccc3ccccc32)oc1=O	none (no result: UBC13 inh)
Cc1ccc(S(=O)(=O)Nc2ccc(-c3nc4ccc(C)cc4s3)cc2)cc1	MEKK3 PB1 HTS 151.0 | MEKK2wt confirm inactive | MEKK2mut confirm inactive | MEKK3 confirm inactive
CCc1ccc(Nc2n[n+](-c3ccccc3)c(-c3ccc(OC)c(Br)c3)s2)cc1	MEKK2wt PB1 HTS 207, MEKK2 mut-MEK5 41 | MEKK2wt confirm inactive | MEKK2mut confirm 73 | MEKK3 confirm inactive
Cc1ccc2nc(NC(=O)c3ccc(NS(=O)(=O)c4cccs4)cc3)sc2c1	MEKK3 PB1 HTS 136.0 | MEKK2wt confirm inactive | MEKK2mut confirm inactive | MEKK3 confirm inactive
Cc1ccc(-n2c(SCC(=O)N3CC(=O)Nc4ccccc43)nc3ccccc3c2=O)cc1C	MEKK3 PB1 HTS 136 | MEKK2wt confirm inactive | MEKK2mut confirm inactive | MEKK3 confirm inactive
Cc1cc(=S)nc(-c2ccccn2)[nH]1	MEKK2wt PB1 HTS 59.0[inhibitor], MEKK3 PB1 HTS 57.0[inhibitor] | MEKK2wt confirm inactive | MEKK2mut confirm inactive | MEKK3 confirm inactive
CN(C)CCNC(=O)c1ccc2c(=O)n(Cc3ccc(Cl)cc3)c(=S)[nH]c2c1	MEKK2wt PB1 HTS 138, MEKK2 mut-MEK5 25 | MEKK2wt confirm inactive | MEKK2mut confirm inactive | MEKK3 confirm inactive
C=CCOc1nc2c(c(=O)n(C)c(=O)n2C)n1Cc1c(Cl)cccc1Cl	MEKK3 PB1 HTS 81.0[inhibitor] | MEKK2wt confirm inactive | MEKK2mut confirm inactive | MEKK3 confirm inactive
CC1CCCCN1C(=O)C1CCN(S(=O)(=O)c2ccc(-n3cnnn3)cc2)CC1 (stereo unspecified)	none
COc1ccc(NC(=S)N/N=C2\CC(C)(C)Oc3ccc(OC)cc32)cc1	MEKK3 PB1 HTS 130 | MEKK2wt confirm inactive | MEKK2mut confirm inactive | MEKK3 confirm inactive
O=C(CSc1nnc(C2CC2)n1C1CC1)c1ccc(Br)s1	none (no result: Rce1 inh, MEKK2wt PB1 HTS, MEKK2 mut-MEK5, MEKK3 PB1 HTS)
CC(C(=O)c1ccccc1)[n+]1cccc(Br)c1 (stereo unspecified)	none
Cc1nnc(SCc2ccccc2)n(N)c1=O	MEKK3 PB1 HTS 69.0[inhibitor] | MEKK2wt confirm inactive | MEKK2mut confirm inactive | MEKK3 confirm inactive
O=C1CC(N(CCc2ccccc2)C(=S)Nc2ccccc2)C(=O)N1c1ccc(Br)cc1 (stereo unspecified)	MEKK2wt PB1 HTS 149 | MEKK2wt confirm inactive | MEKK2mut confirm inactive | MEKK3 confirm inactive
Cc1ccc(NC(=S)NNC(=O)c2ccc(N3CCOCC3)c([N+](=O)[O-])c2)cc1Cl	none
COc1ccc2c(c1)c(CC(=O)Nc1ccc(C(C)=O)cc1)c(C)n2C(=O)c1ccc(Cl)cc1	MEKK3 PB1 HTS 47[inhibitor] | MEKK2wt confirm inactive | MEKK2mut confirm inactive | MEKK3 confirm inactive
Cc1ccc(S(=O)(=O)CCN2C=CC(C(F)(F)F)=NCC2)cc1	none
Cc1ccc(NC(=O)CSc2ccc(-c3ccc4c(c3)OCO4)nn2)cc1F	MEKK3 PB1 HTS 132.0 | MEKK2wt confirm inactive | MEKK2mut confirm inactive | MEKK3 confirm inactive
Clc1ccccc1-c1nc2ccccc2c2nc3ccccc3n12	MEKK3 PB1 HTS 134 | MEKK2wt confirm inactive | MEKK2mut confirm inactive | MEKK3 confirm inactive
COc1ccc(N2CC(C(=O)N[C@H](C(=O)NC(C)c3ccccc3)C(C)C)CC2=O)cc1 (stereo partly specified)	none
CCN(CC)c1ccc(/C=C2\CCC(/C=C(\C#N)C(=O)Nc3ccccc3F)=C2N2CCOCC2)cc1	none (no result: UBC13 inh, MEKK2wt PB1 HTS, MEKK2 mut-MEK5, MEKK3 PB1 HTS)
O=C1OC(N2C(=O)CC[C@H]2C(=O)Nc2ccc3c(c2)OCO3)c2ccccc21 (stereo partly specified)	none
CCN(CC)c1ccc(C=N/C(C#N)=C(\N)C#N)cc1	MEKK3 PB1 HTS 1.0[inhibitor] (no result: MEKK2wt PB1 HTS) | MEKK2wt confirm inactive | MEKK2mut confirm inactive | MEKK3 confirm inactive
COc1cccc(NC(=O)c2ccc(NCCCN3CC(C)CC(C)C3)c([N+](=O)[O-])c2)c1 (stereo unspecified)	MEKK2wt PB1 HTS 139.0 (no result: UBC13 inh) | MEKK2wt confirm inactive | MEKK2mut confirm inactive | MEKK3 confirm inactive
CC1C(=O)NN=C1C(=O)N/N=C/c1cccs1 (stereo unspecified)	none
Cc1nn(C2CCS(=O)(=O)C2)c(Cl)c1/C=C/C(=O)OCC(N)=O (stereo unspecified)	none
COCCN(CC(=O)NCc1ccc(F)cc1)C(=O)CCC(=O)Nc1ccccn1	MEKK3 PB1 HTS 81.0[inhibitor] | MEKK2wt confirm inactive | MEKK2mut confirm inactive | MEKK3 confirm inactive
CCCCN(C(=O)COc1ccc(C)cc1OC)c1c(N)n(CCC)c(=O)[nH]c1=O	none
COC(=O)/C=C1\SC(N)=NC1=O	none (no result: Rce1 inh)
OCCNc1nc(Nc2ccc(Br)cc2)nc2ccccc12	MEKK2wt PB1 HTS 146 | MEKK2wt confirm inactive | MEKK2mut confirm inactive | MEKK3 confirm inactive
COc1ccc(-c2sc3ccc(-c4ccc5c(c4)OCO5)cc3c2-c2ccc(OC)nc2)cc1	none (no result: Rce1 inh, MEKK2wt PB1 HTS, MEKK2 mut-MEK5, MEKK3 PB1 HTS)
Oc1ccccc1CN1CCC(C(O)(c2ccccc2)c2ccccc2)CC1	none
CS(=O)(=O)N1N=C(c2cccs2)CC1c1ccc(F)cc1 (stereo unspecified)	MEKK2wt PB1 HTS 22[inhibitor] | MEKK2wt confirm inactive | MEKK2mut confirm inactive | MEKK3 confirm inactive
N#CC1=C(N)Oc2cc(O)c(Cl)cc2C1c1cccnc1 (stereo unspecified)	none
COc1cc(/C=N/NC(=S)Nc2cccc(C(=O)O)c2)ccc1O	MEKK3 PB1 HTS 143 | MEKK2wt confirm inactive | MEKK2mut confirm inactive | MEKK3 confirm inactive
CCCCCN(C(=O)CCC(=O)OC(C)C(=O)NC1CCCCC1)c1c(N)n(CCCC)c(=O)[nH]c1=O (stereo unspecified)	none (no result: MEKK2wt PB1 HTS, MEKK2 mut-MEK5, MEKK3 PB1 HTS)
O=C(Nc1nc2ccsc2c(=O)s1)c1ccco1	none
COC(=O)C1C/C(=N/NS(=O)(=O)c2ccc(C)cc2)CS1 (stereo unspecified)	none
COc1cc(OC)c(NC(=O)C2CCCO2)cc1Cl (stereo unspecified)	none (no result: Rce1 inh)
CC(=O)Nc1ccc(S(=O)(=O)NCC2CCC(C(=O)NCCCN(C)Cc3ccccc3)CC2)cc1 (stereo unspecified)	none
CC12CN3CCN(CC(C3)/C1=N\NC(=O)Nc1cccc(Cl)c1)C2	none
Cc1cc2ccccc2n1CCNC(=O)c1ccccc1	MEKK3 PB1 HTS 66[inhibitor] | MEKK2wt confirm inactive | MEKK2mut confirm inactive | MEKK3 confirm 59
C=CCn1c(-c2ccc(Cl)cc2)c[nH]c1=S	none
COc1c(Cl)ccc(Cl)c1C(=O)NC(=S)N1CCOCC1	none
CCCOc1cccc(-c2nn(-c3ccccc3)cc2/C=C(\C#N)C(=O)NCCCn2ccnc2)c1	none
CCOC(=O)N1CCC(Nc2nc3ccccc3n3cnnc23)CC1	MEKK2wt PB1 HTS 0.0[inhibitor], MEKK3 PB1 HTS 0.0[inhibitor] | MEKK2wt confirm inactive | MEKK2mut confirm inactive | MEKK3 confirm inactive
